From PubChem
Shown are actives, neighbours in structure and some others; about 4.8% of the full set was active somewhere.
hgDAF12 agonist: activates the H. glycines DAF-12 receptor ligand-binding domain. HEK293 GAL4-hgDAF12 UAS-luciferase reporter, agonist luminescence; normalized to butyrate control. 370,000 compounds, 1.8% hits. AID 687014. activation, % at 6.8 µM;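 active means activation above a cutoff set at the mean of all screened compounds plus 3 SD, cut at about 10% in these data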;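 further: 0% = DMSO wells and 100% = sodium butyrate wells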
SMARCA2 activ: increases SMARCA2 function in MMTV reporter cells | 370,000 compounds, 1% hits | activation, % at 9.1 µM | MG213 cells, MMTV-luciferase reporter, dexamethasone, overnight | AID 652017; in the data active means activation above about 7.8%;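 further: 0% = vehicle wells and 100% = reference activator wells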
DAX1 inh-1: DAX1 (NR0B1) inhibition, primary screen; inhibition, % at 6.8 µM; 370,000 compounds, 1.1% hits; HEK293T StAR-luciferase reporter, SF-1/DAX-1 repression relief;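 active means inhibition above the mean over all tested compounds plus 3 SD, cut at about 3.6% in these data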;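 further: 0% = DAX-1 cells with DMSO and 100% = cells lacking DAX-1 with DMSO; higher inhibition means more luminescence from relief of DAX-1 repression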
hcDAF-12 act: activates DAF-12 receptor from parasite H. contortus. HEK293 hcDAF-12 lit1-tk-luc reporter, luminescence; 0% DMSO, 100% Δ7-dafachronic acid. activation, % at 6.8 µM. 370,000 compounds, 1.4% hits;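 active means activation above the mean of all tested compounds plus 3 SD, cut at about 5.5% in these data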;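 further: 100% = response to 3 µM Δ7-dafachronic acid high control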
DAX1 inh-2: inhibitors of human orphan nuclear receptor DAX1 (NR0B1) | P51843 | HEK293 Gal4-DAX1 luciferase reporter, luminescence | inhibition, % at 6.75 µM | 340,000 compounds, 0.99% hits | AID 504766;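 active means inhibition above the mean over all tested compounds plus 3 SD, cut at about 4.2% in these data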;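 further: 0% = DAX1-transfected cells with DMSO and 100% = empty-vector control cells with DMSO; inhibition shows as a rise in luminescence from relieved DAX1 repression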
Target sequence (P51843 207-470 limits assumed): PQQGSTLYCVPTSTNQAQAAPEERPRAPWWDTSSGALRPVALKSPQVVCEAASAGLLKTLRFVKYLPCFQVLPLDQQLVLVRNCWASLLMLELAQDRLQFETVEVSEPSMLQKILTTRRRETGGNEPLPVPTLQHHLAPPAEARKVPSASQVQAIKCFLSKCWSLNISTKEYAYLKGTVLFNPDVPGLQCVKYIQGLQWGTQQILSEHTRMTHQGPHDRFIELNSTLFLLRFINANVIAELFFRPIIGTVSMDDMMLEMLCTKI
ssDAF-12 act: activates DAF-12 receptor from parasite S. stercoralis. AID 652126. activation, % at 6.8 µM. HEK293 ssDAF-12/GRIP1 lit1-tk-luc reporter, luminescence; % of 3 µM dafachronic acid response. 370,000 compounds, 1% hits;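 active means activation above the mean over all tested compounds plus 3 SD, cut at about 0.9% in these data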;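 further: 0% = DMSO-only wells and 100% = 3 µM delta7-dafachronic acid wells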
* marks the source's active call; other numbers are inactive results; . = not tested or not shown; ! = a repeat was not active.

SMILES | hgDAF12 agonist | SMARCA2 activ | DAX1 inh-1 | hcDAF-12 act | DAX1 inh-2 | ssDAF-12 act
CC(C)(C)c1nnc(NC(=S)Nc2ccccc2)s1 | 11* | 2 | 3 | 1 | 0 | 0
COc1cc2cnc(-c3ccccc3)c(-c3cc(OC)c(OC)c(OC)c3)c2cc1OC | -1 | 0 | 0 | -2 | 0 | -1
CC(=O)N1CCOCC1c1cc(C(=O)Nc2ccccc2)no1 (centres undefined) | 1 | -3 | 0 | -1 | . | -1
CCN(CC)S(=O)(=O)c1cc(C(=O)NC2CCCCC2)ccc1C | 11* | 2 | 2 | 3 | -1 | 0
CCOc1ccc2nc(NC(=O)NC3CCCCC3)sc2c1 | -1 | -2 | 0 | 0 | 0 | -1
O=C(NCC(=O)N1CCC(Cc2ccccc2)CC1)c1ccc(Cl)cc1 | -2 | -3 | 0 | 0 | 2 | -1
CC(C)(C)C1CCC(=NNC(=O)c2ccccc2-n2cccc2)CC1 (centres undefined) | 0 | 11* | 0 | 6.0* | -1 | 0
Cc1ccc(C)c(CN2CCC(CNC(=O)Nc3ccc(Br)cc3F)CC2)c1 | 3 | 2 | 0 | -1 | 0 | -1
Cc1c(C)c2c(OCC(=O)NCc3ccncc3)cc3c(c2oc1=O)CCC(C)(C)O3 | 1 | 1 | 0 | 0 | 5.9* | 0
O=C(N/C(=C/C=C/c1ccccc1)C(=O)N1CCCCC1)c1ccc([N+](=O)[O-])cc1 | 3 | -2 | 0 | 0 | 0 | 0
COc1ccc(-c2nnn(CC(=O)N3CCN(c4ccc(F)cc4)CC3)n2)cc1 | 1 | 6 | 0 | -1 | 5.3* | -2
Cc1ccc(C)c(NC(=O)CN(C)C(=O)c2cc3ccccc3o2)c1 | 3 | 1 | 0 | -1 | -1 | -1
CC(C)NC(=O)C1C(c2ccccc2)=Nc2ccccc2N1C(=O)c1ccc(C(F)(F)F)cc1 (centres undefined) | 3 | -3 | -1 | 2 | . | 2.3*
CC(=O)Nc1ccc(N=Nc2ccc(O)cc2)cc1 | 12* | 7 | 2 | 4 | 2 | 0
COc1ccc(NC(=O)c2ccc3ncsc3c2)cc1 | 10 | 2 | 0 | 1 | 1 | 1.3*
CCOc1ccc(/C=C/C(=O)CCC(=O)O)cc1 | 3 | 1 | 3 | 1 | 5.8* | -2
O=C(COC(=O)CNC(=O)c1ccc(Cl)cc1)Nc1ncc(C(F)(F)F)cc1Cl | 0 | -2 | 0 | 0 | -1 | -1
COc1ccc2cc(C(=O)NCc3ccco3)c(=O)oc2c1 | 10* | 3 | 2 | 2 | 2 | 0
CCOC(=O)CC(=O)CSc1nc2c(C)c(C)ccc2cc1C | 0 | -2 | 0 | 1 | -1 | 0
COc1cccc(-c2cc3onc(-c4ccccc4)c3c(=O)n2C)c1 | 12* | 5 | 3 | 5 | 2 | 0
CC(C)(C)N1C(=O)c2ccccc2NC(=O)N1Cc1ccccc1 | -1 | 4 | 0 | -2 | 1 | -1
Fc1ccc(-c2nc3c4ccccc4ccn3c2CC2CCCCC2)cc1 | 4 | 3 | 2 | 6.4* | . | 1.6*
CCN(CC)CC(O)Cn1c(-c2cccc(Cl)c2)nc2cc(C)c(C)cc21 (centres undefined) | 2 | 0 | 1 | 2 | 4.2* | -1
COc1cccc(C2CC(c3ccccc3OC)n3ncnc3N2)c1 (centres undefined) | 0 | 1 | 0 | 0 | 5.5* | -1
CCOCC(=O)Nc1ccc(C(=O)Nc2ccccc2Cl)cc1 | 4 | -1 | 0 | 2 | . | -1
SMILES | hgDAF12 agonist | SMARCA2 activ | DAX1 inh-1 | hcDAF-12 act | DAX1 inh-2 | ssDAF-12 act
CCC(C)(C)C1CCC2(CC1)NC(=O)N(CC(=O)N1CCN(S(=O)(=O)c3cc(C)ccc3C)CC1)C2=O (centres undefined) | 0 | -1 | 1 | 0 | 1 | -1
CN(CCO)c1ccc2c(c1)Oc1ccccc1CN(Cc1cn(Cc3cccc(C(F)(F)F)c3)nn1)S2(=O)=O | -3 | 0 | -1 | -3 | . | -1
C/C=C/COC(=O)c1[nH]c2c(c1C)C(=O)CC(c1ccco1)C2 (centres undefined) | -3 | -1 | 2 | -2 | -4 | 0
Cc1cc2nc(-c3ccccc3)c(Cc3cccc(F)c3)n2c(C)c1Br | 3 | 0 | 3 | 4 | . | 0
Cc1ccc(Cc2c(C(C)(C)C)nc3cc(C)c(Br)c(C)n23)cc1 | 2 | 0 | -1 | 4 | . | 1.2*
O=C1c2ccccc2C(=O)N1CC(=O)N1c2ccccc2Sc2ccccc21 | -1 | 0 | 0 | 0 | 0 | -1
O=C(N/N=C/c1ccccn1)c1ccco1 | 10 | 2 | 1 | 0 | 2 | 0
O=C(NNc1nc2ccccc2s1)c1ccccc1F | -1 | 0 | 0 | 5.8* | 0 | 0
CC(=O)NC12CC3CC(CC(CC(=O)O)(C3)C1)C2 | 1 | -1 | 1 | 0 | 1 | -1
O=[N+]([O-])c1cccc(C=NN2CCCCCC2)c1 | 11* | 1 | 2 | 3 | 1 | -1
COc1ccccc1-c1cc(C(=O)Nc2cccnc2Cl)no1 | -1 | 3 | 0 | -1 | -1 | -1
N#Cc1ccccc1OCC(=O)NCC1(N2CCCCC2)CCCCC1 | 9 | 3 | 1 | 3 | 0 | 1.5*
CCCOc1ccc(C2c3c(oc4cc(C)c(C)cc4c3=O)C(=O)N2CCCN(C)C)cc1 (centres undefined) | 4 | -1 | 1 | 0 | 6.7* | -1
Cc1cccc(NC(=O)Nc2ccc(F)cc2)n1 | 7 | 2 | 2 | 1 | -1 | -1
C/C(CC(=O)NC(C)(C)C)=N\NC(=O)c1ccccc1N | 10 | 3 | 3 | 2 | 4.7* | 0
O=C(CCSc1ccccc1)N1CCN(c2ccccc2)CC1 | 12* | 6 | 3 | 2 | 3 | 0
Cc1ccc(S(=O)(=O)Nc2c(C(=O)O)[nH]c3ccccc23)cc1C | 2 | 2 | 0 | 5.8* | 0 | 0
O=C(COC(=O)Cc1ccccc1F)Nc1ccc(SC(F)F)cc1 | 4 | 6 | 0 | 0 | 0 | -1
O=C(NCc1cc(C(F)(F)F)cc(C(F)(F)F)c1)C1CC(c2ccccc2[N+](=O)[O-])=NO1 (centres undefined) | 1 | 1 | 3 | 1 | -1 | -1
O=C1C2C3CCC(O3)C2C(=O)N1c1cccc(O)c1 (centres undefined) | 5 | 2 | 0 | 4 | -1 | 0.9*
O=C(N/N=C\c1ccc(Oc2ccccc2)cc1)c1csnn1 | 11* | 1 | 2 | 1 | 5.4* | 0
O=C(Nc1ccc(S(=O)(=O)N2CCCC2)cc1)c1cccnc1Cl | -1 | -2 | -2 | 1 | 0 | -1
COCCN(CC1CCCN(C2Cc3ccccc3C2)C1)C(=O)c1cccs1 (centres undefined) | 0 | 4 | 1 | 4 | 0 | -1
Cc1ccccc1C(=O)N/N=C1/SCC(=O)N1Cc1ccccc1 | -5 | -2 | 0 | -2 | -2 | 16*
